Test results from PubChem BioAssay (NCATS).
Results filed as inconclusive are left out. Where a call stands in place of a potency, no number is given. The source made the active and inactive calls. Calls come from the whole dose curve; as a rule, active = well fitted inhibition curve with a large enough effect; inconclusive = small, poorly fitted or top-dose-only effect; inactive = no such curve, though single readings can be large or run the other way.

assay: P-glycoprotein substrates identified in KB-3-1 adenocarcinoma cell line, qHTS therapeutic library screen (AID 1346986); conditions: KB-3-1 parental cells viability, CellTiter-Glo, 72 h; series mostly up to 44.5 µM; note: nearly all actives have a fitted effect of over 60% in size;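 note: potency is for cytotoxicity meaning loss of cell viability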
How it was run: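 Resistance attributable to P-gp was assessed by comparing AC50 in KB-8-5-11 with parental KB-3-1 and by tariquidar reversal. Cells were exposed 72 h and viability read by CellTiter-Glo.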
Potency is the fitted concentration of half-maximal effect.

SMILES | Potency | outcome
O=C([C@@H](Cc1cccc(C(F)(F)F)c1)NS(=O)(=O)c1cc(F)c2c(c1)CCNC2)N1CCCC1 | inactive | –
CC(=O)O[C@@H]1CC2C(/C=C(\C)C(=O)[C@@]3(O)C[C@@H](C)[C@H](OC(=O)c4ccccc4)C3/C=C/1C)C2(C)C (stereo partly drawn) | inactive | –
CC1=C(c2ccc(NC(=O)c3c(F)cccc3F)cc2)CN(c2nccs2)CC1 | inactive | –
C=C1C(=O)O[C@@H]2[C@H]1CCC(C)=C(CCC(=O)O)[C@@]2(C)O | inactive | –
C=CC(=O)Nc1cccc(Nc2nc(Nc3ccc(OCCOC)cc3)ncc2F)c1 | 11.6 µM (active) | –
C=C1C(=O)O[C@@H]2C[C@H](C)[C@@H]3CC(=O)[C@H](O)[C@@]3(C)C[C@H]12 | inactive | –
CC(C)(C)Sc1c(CC(C)(C)C(=O)O)n(Cc2ccc(Cl)cc2)c2ccc(OCc3ccc4ccccc4n3)cc12 | inactive | –
CCN(Cc1ccccc1)C(=O)Cn1c(=O)n(C)c2cnc(-c3ccccc3)nc21 | inactive | –
C=C1C(=O)O[C@@H]2/C=C(\CO)CC/C=C(/C=O)C[C@H](O)[C@@H]12 | inactive | –
CC(=O)OCC(=O)[C@@]12O[C@@H]1C[C@H]1[C@@H]3CC=C4C[C@@H](O)CC[C@]4(C)[C@H]3CC[C@@]12C | inactive | –
C=CC(=O)N1CC(N2CCN(C(=O)CNc3cc(C4CC4)c(Cl)cc3O)CC2)C1 | inactive | –
Cn1sc(=O)n(Cc2ccccc2)c1=O | 7.31 µM (active) | –
O=C(Cc1c(F)cccc1F)Nc1cc(OCc2ccc(Cl)cc2)ccn1 | inactive | –
NC(=O)c1nc(Nc2ccccc2)sc1NC(=O)C1CCCCC1 | inactive | –
CC1(C)CCC2(C(=O)OC3OC(COC4OC(CO)C(O)C(O)C4O)C(O)C(O)C3O)CCC3(C)C(=CCC4C5(C)CCC(OC6OCC(O)C(O)C6O)C(C)(C)C5CCC43C)C2C1O (stereo not drawn) | – | inactive [at 9.29 µM]
CC1(C)CCCC2(C)C1C(OC(=O)/C=C/C=C/C=O)C=C1COC(=O)C12O (stereo not drawn) | inactive | –
C#Cc1cccc(Nc2nc3cc(C(=O)O)ccc3c3cncnc23)c1 | 5.8 µM (active) | –
Cc1cccc(N2CCN(C(=O)c3cc(S(=O)(=O)N(C)C)ccc3N3CCCC3)CC2)c1C | inactive | –
CN1CCc2cc3c(cc2C(=O)Cc2cc4c(cc2C1)OCO4)OCO3 | inactive | –

SMILES | Potency | outcome
C=CC(=O)Nc1cccc(Nc2nc(Nc3ccc(NC4CN(CCF)C4)cc3OC)ncc2C(F)(F)F)c1 | 10.3 µM (active) | –
CC(=O)O[C@@H]1CC2C(C)(C)C(=O)C=C[C@]2(C)C2CC[C@@]3(C)[C@H](c4ccoc4)OC(=O)[C@H]4O[C@]43[C@@]21C (stereo partly drawn) | inactive | –
CC(C)n1nc(C#Cc2ccccc2)c2c(N)ncnc21 | 14.6 µM (active) | –
COC1C(OC(=O)/C=C/C=C/C=C/C=C/C(=O)O)CCC2(CO2)C1C1(C)OC1CC=C(C)C (stereo not drawn) | inactive | –
C=CC(=O)N1CCC(Oc2cc3c(Nc4ccc(Cl)c(Cl)c4F)ncnc3cc2OC)CC1 | 13 µM (active) | –
Cn1ncc(Cl)c1-c1cc(C(=O)N[C@H](CN)Cc2ccc(F)c(F)c2)oc1Cl | 11.6 µM (active) | –
CC1(C)CN(C(=O)c2ccc(-c3cccc4nc(NC(=O)C5CC5)nn34)cc2)C1 | inactive | –
COc1cc(C(C)=O)c(OC)c2c1OC(C)(C)C=C2 | inactive | –
CC(C)S(=O)(=O)c1ccc2nccc(Nc3ccc4scnc4c3)c2c1 | inactive | –
COc1cc2ncnc(Oc3ccc(CC(=O)Nc4cnn(C(C)C)c4)cc3)c2cc1OC | inactive | –
C/C(=N\N=C(N)N)c1cc(NC(=O)CCCCCCCCC(=O)Nc2cc(/C(C)=N/N=C(N)N)cc(/C(C)=N/N=C(N)N)c2)cc(/C(C)=N/N=C(N)N)c1 | 14.6 µM (active) | –
COc1c(C(C)C)c(O)c(O)c2c1C(OC)[C@H]1OC(=O)[C@@]23CCCC(C)(C)[C@H]13 (stereo partly drawn) | inactive | –
C=C1C(=O)O[C@@H]2C[C@@]3(C)C[C@@H](O)C[C@H](C)C3=C[C@H]12 | inactive | –
C[C@@H]1O[C@@H](O[C@H]2CC[C@@]3(C)C(CC[C@]4(C)C3CC=C3[C@@H]5CC(C)(C)CC[C@]5(C(=O)O[C@@H]5O[C@H](CO)[C@@H](O)[C@H](O)[C@H]5O)CC[C@]34C)[C@]2(C)CO)[C@H](O)[C@H](O[C@@H]2O[C@H](CO)[C@@H](O)[C@H](O)[C@H]2O)[C@H]1O (stereo partly drawn) | – | inactive [at 9.29 µM]
CC(C)(F)CC(NC(c1ccc(-c2ccc(S(C)(=O)=O)cc2)cc1)C(F)(F)F)C(=O)NC1(C#N)CC1 (stereo not drawn) | inactive | –
CC1=CC2/C=C(\C)CCC(O)C/C=C/C(=O)OC23C(=O)NC(CC(C)C)C3C1C (stereo not drawn) | inactive | –
C=C1C(=O)O[C@@H]2/C=C(\C)CC/C=C(/C=O)[C@H](OC)[C@@H](OC(=O)C(C)C)[C@@H]12 | inactive | –
COc1ccc(-c2ccc3c(N4CCOCC4C)nc(N4CCOCC4C)nc3n2)cc1CO (stereo not drawn) | 0.0731 µM (active) | –
NC(=O)c1ccccc1Nc1ccnc(Nc2cccc(O)c2)n1 | 1.3 µM (active) | –
